Where “and” joins values, the source holds several entries; their conditions need not be identical. Equal entries are not always repeated. Results filed as inconclusive are left out. Some compounds were tested as several samples or in several runs, with calls that do not always agree. Calls of active or inactive are those of the source. The calls were made as follows: active = hit-call score of the fitted dose curve at least 0.9, where 1 is the maximum; inconclusive = response in the unintended direction; inactive = score below 0.9.

Retinoic acid receptor RXR-alpha (Homo sapiens), sequence (P19793 whole entry, looked up, the tested form may be a part): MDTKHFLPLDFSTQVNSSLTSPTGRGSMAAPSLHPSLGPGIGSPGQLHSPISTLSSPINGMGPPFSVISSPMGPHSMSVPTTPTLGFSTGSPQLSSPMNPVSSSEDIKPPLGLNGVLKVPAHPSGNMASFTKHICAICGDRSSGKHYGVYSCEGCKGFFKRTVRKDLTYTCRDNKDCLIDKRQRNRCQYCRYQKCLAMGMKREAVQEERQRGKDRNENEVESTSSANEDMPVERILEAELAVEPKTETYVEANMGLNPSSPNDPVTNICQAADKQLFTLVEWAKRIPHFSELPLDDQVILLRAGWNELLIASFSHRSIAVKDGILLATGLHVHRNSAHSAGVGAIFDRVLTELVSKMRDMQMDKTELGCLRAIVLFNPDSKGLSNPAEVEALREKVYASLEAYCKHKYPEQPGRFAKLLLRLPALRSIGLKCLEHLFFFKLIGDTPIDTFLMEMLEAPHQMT

The experiment deals with Retinoic acid receptor RXR-alpha (Homo sapiens) (UniProt P19793). The experiment can be described thus: OT_NURR1_NURR1RXRa_0480: Odyssey Thera (OT) 8-hour HEK293T Protein Complementation Assay for Nurr1/retinoid X receptor (RXR) (AID 2283385). How it is done:
OT_NURR1_NURR1RXRa_0480 is a cell-based assay that uses HEK293T, a human kidney cell line, with measurements taken at 8 hours after chemical dosing in a 384-well plate.OT_NURR1_NURR1RXRa_0480 is one of one assay component(s) measured or calculated from the OT_NURR1_NURR1RXRa_0480 assay. It is designed to make measurements of protein fragment complementation, a form of binding reporter, as detected with fluorescence intensity signals by Protein-fragment Complementation technology.Data from the assay component OT_NURR1_NURR1RXRa_0480 was analyzed into 1 assay endpoint. This assay endpoint, OT_NURR1_NURR1RXRa_0480, was analyzed in the positive analysis fitting direction relative to DMSO as the negative control and baseline of activity. Using a type of binding reporter, measures of receptor for gain-of-signal activity can be used to understand the binding at the pathway-level as they relate to the gene RXRA. Furthermore, this assay endpoint can be referred to as a primary readout, because the performed assay has only produced 1 assay endpoint. To generalize the intended target to other relatable targets, this assay endpoint is annotated to the nuclear receptor intended target family, where the subfamily is non-steroidal.
Protein-fragment complementation assay, or PCA, is a method for the identification and quantification of protein-protein interactions. In the PCA, the proteins of interest ("bait" and "prey") are each covalently linked to fragments of a third protein (e.g. DHFR, which acts as a "reporter"). Interaction between the bait and the prey proteins brings the fragments of the reporter protein in close proximity to allow them to form a functional reporter protein whose activity can be measured.
In general, AC50 refers to the concentration at which the activity in the assay is half-maximal. With `CC(=O)O[C@]1(C(C)=O)CC[C@H]2[C@@H]3C=C(Cl)C4=CC(=O)[C@@H]5C[C@@H]5[C@]4(C)[C@H]3CC[C@@]21C`, the AC50 is 28 µM (active).
As for `Cc1cc(SC2=C(O)C[C@@](CCc3ccc(N)cc3)(C(C)C)OC2=O)c(C(C)(C)C)cc1CO`, the result was inactive.
Same read-out and setting: the entry for `Oc1ccccc1O` is “inactive”; for `CCCCCCCC(=O)OC` it is “inactive”; for `C/C=C/c1ccc(OC)cc1` it is “inactive”.
For `CCCCCCCCCCCCCCOS(=O)(=O)O`, the AC50 was 79.4 µM (active) and the call was inactive.
As to `O=C1O[C@H]([C@H](O)CO)C(O)=C1O`, the result was inactive.
For `O=C1NC(=O)C(c2ccccc2)(c2ccccc2)N1`, the compound was called inactive.
Turning to `Cc1ccc(C(C)(C)C)c(O)c1`, the compound was classed as inactive and the AC50 is 75 µM (active).
Regarding `CC(C)COC(=O)CCCCC(=O)OCC(C)C`, the compound was classed as inactive.
For `O=C(Oc1ccccc1)c1cccc(C(=O)Oc2ccccc2)c1`, the concentration at half-maximal activity (AC50) was 75.2 µM (active) and 79.8 µM (active).
Turning to `CCCC(=O)O`, the result was inactive.
Regarding `O=C1c2c(O)cccc2Cc2cccc(O)c21`, the call was inactive.
Take `C=CCCCCCCCCCCCC`: the compound was classed as inactive.
As to `CN(C)C(=O)NC1(c2ccccc2)CCN(CCC[C@]2(c3ccc(Cl)c(Cl)c3)CCCN(C(=O)c3ccccc3)C2)CC1`, the compound was called inactive and the AC50 is 19.3 µM (active).
`CSc1ccc(Oc2ccc(S(N)(=O)=O)cc2CN(C)C)cc1C`: the outcome was inactive and the concentration at half-maximal activity (AC50) is 50 µM (active).
On to `NC(=Nc1ccccc1)Nc1ccccc1`, for which the AC50 was 5.14 µM (active) and 12.2 µM (active).
Regarding `NC1CCCCC1`, the compound was classed as inactive.
Regarding `CC(C)(C)c1ccccc1`, the compound was classed as inactive.
For `Cn1cnc2c1c(=O)[nH]c(=O)n2C`, the outcome was inactive.
Turning to `CC(C)OC(=O)C(C)(C)Oc1ccc(C(=O)c2ccc(Cl)cc2)cc1`, the call was inactive.
As to `O=C(O)CN(CC(=O)O)CC(=O)O`, the outcome was inactive.
For the compound `O=C(NS(=O)(=O)/C=C/c1cccs1)c1ccc(F)cc1Br`, the AC50 is 29.6 µM (active).
On to `CN(C)C(=O)NC1(c2ccccc2)CCN(CC[C@@]2(c3ccc(F)c(F)c3)CN(C(=O)c3ccccc3)CCO2)CC1`, for which the call was inactive.
`C#CC(O)C(CC)CCCC` (stereo not given): the AC50 is 28.8 µM (active).
For `NCCOCCOCCN`, the outcome was inactive.
Turning to `CCCCCCC(CCCCCCCCCCC(=O)OCC(COC(C)=O)OC(C)=O)OC(C)=O` (stereo not given), the compound was classed as inactive.
Take `OCC(CO)n1cnc(-c2ccc(F)cc2)c1-c1ccnc(Oc2ccccc2)n1`: the outcome was inactive.
On the same count and under the same terms, the entry for `Cc1cc(Cc2ccc(N)c(C)c2)ccc1N` is “inactive”.
With `CCCCC(CC)CO` (stereo not given), the compound was called inactive.
On the same count and under the same terms, the entry for `CC(=O)CC(c1ccccc1)c1c(O)c2ccccc2oc1=O` (stereo not given) is “inactive”.
As to `COc1ccc(C(=O)Nc2nc3ccccc3c(NCc3ccccc3)c2C#N)cc1`, the AC50 is 9.26 µM (active).
`CCCCc1nc2cccnc2n1Cc1ccc(-c2ccccc2-c2nnn[nH]2)cc1`: the half-maximal activity concentration (AC50) was 15.4 µM (active).
Regarding `CC1=C(C)S(=O)(=O)CCS1(=O)=O`, the result was inactive.
Take `CC1(C)C(=O)NC(=O)N1CO`: the compound was called inactive.
Take `Cc1c(C)c2c(c(C)c1O)CCC(C)(COc1ccc(CC3SC(=O)NC3=O)cc1)O2` (stereo not given): the AC50 is 67.9 µM (active) and 76 µM (active).

The record behind these values is PubChem BioAssay (EPA / NIEHS).
